The source of these data is PubChem BioAssay (Tox21).

Test [1] can be described thus: qHTS assay to identify small molecule agonists of the constitutive androstane receptor (CAR) signaling pathway - cell viability counter screen (AID 1224836). Note: nearly all actives have a fitted effect of over 45% in size. The procedure, abridged: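 HepG2 cells stably carrying hCAR and a CYP2B6-2.2kb reporter; 15-concentration compounds plus PK11195 (final 0.75 uM), 23 hr at 37 C/5% CO2. Viability read by CellTiter-Fluor fluorescence.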
(In general: Quantitative high-throughput screening tests each substance at several concentrations.)

Test [2] can be described thus: qHTS assay to identify small molecule antagonists of the constitutive androstane receptor (CAR) signaling pathway - cell viability counter screen (AID 1224837). Note: nearly all actives have a fitted effect of over 45% in size. A digest of the protocol:
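Read-out: CellTiter-Fluor fluorescence after 23 hr at 37 C/5% CO2. Cells: HepG2 double-stable for hCAR and CYP2B6-2.2kb. Compounds tested at 15 concentrations in the presence of CITCO, final concentration 50 nM.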

A short description of test [3]: qHTS assay to identify small molecule antagonists of the estrogen related receptor signaling pathway with the pleiotropic PPARgamma coactivator (PGC) from Tox21 10K library - cell viability counter screen (AID 1224840; active = well fitted cell-killing curve with a large enough effect in the repeat runs, not every such curve was filed as active; note: nearly all actives have a fitted effect of over 40% in size). A digest of the protocol: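 Fluorescence read-out of CellTiter-Fluor viability reagent, added after cells had been exposed to compound in DMSO for 17.5 h at 37 C; 30 min development at 37 C/5% CO2. Cells: PGC/ERR line, 2,000/well.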

Test [4] in a line: qHTS assay to identify small molecule antagonists of the estrogen related receptor signaling pathway with the pleiotropic PPARgamma coactivator (PGC) from Tox21 10K library (AID 1224841; call rule not given here; note: actives are mostly falling curves and most rising ones were filed inactive; nearly all actives have a fitted effect of over 50% in size). The procedure, abridged:
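Luminescence read-out (One-Glo luciferase reagent, 30 min at room temperature) from PGC/ERR cells exposed to DMSO-dissolved test compounds for 18 h at 37 C; cells, 2,000 per well, had been preincubated 6 h before compound transfer.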

Test [5] can be described thus: qHTS assay to identify small molecule agonists of the estrogen related receptor signaling pathway with the pleiotropic PPARgamma coactivator (PGC) from Tox21 10K library (AID 1224842). Note: nearly all actives have a fitted effect of over 15% in size. Note: potency is the fitted concentration of half-maximal effect. A digest of the protocol:
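Luminescence from One-Glo (30 min, room temperature) measured after PGC/ERR cells had 18 h at 37 C with pinned compound (23 nL in DMSO). Cells had been seeded at 2,000 per well and pre-incubated 6 h.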

Test [6] concerns the target Thyrotropin receptor (Homo sapiens) (UniProt P16473). Nature of the test: qHTS assay to identify small molecule agonists of the thyroid stimulating hormone receptor (TSHR) signaling pathway (AID 1224843; calls by dose curve; note: nearly all actives have a fitted effect of over 45% in size; note: potency is the fitted concentration of half-maximal effect). A digest of the protocol:
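A cell-based cAMP HTRF format was run in TSHR-transfected HEK293 cells, 800 per well. Treatment: 30 min, room temperature. Detection: 1 h with labelled cAMP and anti-cAMP cryptate. Concentration-response over 15 points, three replicates.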

A short description of test [7]: qHTS assay to identify small molecule agonists of the hypoxia (HIF-1) signaling pathway - cell viability counter screen (AID 1224844; calls by dose curve; note: nearly all actives have a fitted effect of over 50% in size; note: potency is the fitted concentration of half-maximal effect). The procedure, abridged: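 CellTiter-Glo luminescence read-out, 30 min RT, taken in the same wells as the beta-lactamase HRE reporter assay; HRE-bla ME-180 cells, 0.5% dialyzed FBS, 17 hr compound treatment at 37C, 5% CO2.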
The nature of test [8]: qHTS assay to identify small molecule agonists of H2AX (AID 1224845; active = well fitted activation curve with a large enough effect in the signal ratio in the repeat runs, not every such curve was filed as active; the % refers to the signal ratio; note: potency is the fitted concentration of half-maximal effect). The procedure, abridged:
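Phospho-H2AX Ser139 measured by HTRF (ex 320 nm; em 665 and 620 nm) after 24 hr antibody incubation. Compounds, 15 concentrations, 0.76% DMSO, were applied to CHO-K1 cells for 3hr at 37C before lysis.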

Test [9] is described as follows: qHTS assay to identify small molecule agonists of the hypoxia (HIF-1) signaling pathway (AID 1224846; active = well fitted activation curve with a large enough effect in the signal ratio in the repeat runs, not every such curve was filed as active; the % refers to the signal ratio). The procedure, abridged:
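Beta-lactamase FRET read-out (CCF4-AM substrate) from ME-180 cells carrying an HRE-driven bla reporter, after 17 hrs compound exposure at 37C/5% CO2. Cells were seeded at 2,000 per well in 0.5% dialyzed FBS medium and preincubated 5 hrs.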

Test [10] is described as follows: qHTS assay to identify small molecule agonists of H2AX - cell viability counter screen (AID 1224847; calls by dose curve;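 note: wild-type CHO-K1 cells; top concentration of the series differs between compounds; nearly all actives have a fitted effect of over 30% in size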). A digest of the protocol: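 CHO-K1 cells plated overnight at 37C, then exposed 3 h at 37C to compounds at 15 concentrations (0.76% DMSO final). Viability by CellTiter-Glo luminescence after 30 min at room temperature.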
Test [11] in a line: qHTS assay to identify small molecule antagonists of the estrogen related receptor (ERR) signaling pathway from Tox21 library (AID 1224848). Note: nearly all actives have a fitted effect of over 50% in size. A digest of the protocol:
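ERR cell line, 2,000 cells/well. 6 h settle, then compound (DMSO) added; 18 h at 37 C; ONE-Glo luminescence after 30 min RT.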

Test [12] in a line: qHTS assay to identify small molecule agonists of the estrogen related receptor (ERR) signaling pathway from Tox21 library (AID 1224849; calls by dose curve; note: nearly all actives have a fitted effect of over 15% in size). Particulars: ERR reporter cell line, ONE-Glo luciferase, 18 h. A digest of the protocol:
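Luminescence readout (ONE-Glo, 30 min RT) after 18 h compound exposure at 37 C of NTP-supplied ERR reporter cells; cells were plated 6 h before compound addition by pin tool.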

Test [13] in a line: qHTS RealTime-Glo MT Cell Viability Assay in HepG2 cells - 24 hour (AID 1224867). Note: nearly all actives have a fitted effect of over 50% in size. A digest of the protocol: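 Real-time, nonlytic viability: 600 HepG2 cells/well mixed with NanoLuc enzyme plus prosubstrate; 5 h settle, compound (DMSO) added by pintool; luminescence monitored over 40 h at 37 C.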
Test [14] can be described thus: qHTS RealTime-Glo MT Cell Viability Assay in HEK293 cells - 32 hour (AID 1224868). For activity change, negative = cytotoxic: top concentration of the series differs between compounds. Note: nearly all actives have a fitted effect of over 50% in size. Note: potency is the fitted concentration of half-maximal effect. A digest of the protocol:
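Cells + reagent dispensed (600 cells/well, HEK293) → 5 h at 37 C/5% CO2 → 23 nL compound in DMSO pinned → 40 h at 37 C → luminescence read at 0, 8, 16, 24, 32, 40 h.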

The nature of test [15]: A CellTox Green Cytotoxicity Assay to monitor cytotoxicity in HEK293 cells - 0 hour (AID 1224869). Note: nearly all actives have a fitted effect of over 50% in size. Note: potency is the fitted concentration of half-maximal effect. The procedure, abridged: (§1)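 Read-out: fluorescence of a cell-impermeant cyanine dye staining DNA of dead cells, proportional to cytotoxicity. HEK293, 600 cells/well with reagent, compound (23 nL DMSO) added after 5 h; reads at 0, 8, 16, 24, 32, 40 h.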
Test [16] can be described thus: qHTS RealTime-Glo MT Cell Viability Assay in HepG2 cells - 40 hour (AID 1224870). Note: nearly all actives have a fitted effect of over 50% in size. Note: potency is the fitted concentration of half-maximal effect. A digest of the protocol:
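Real-time viability: cells seeded at 600 per well together with NanoLuc and cell-permeant prosubstrate, compounds added after 5 h incubation. Luminescence tracked at 0, 8, 16, 24, 32 and 40 h of exposure.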

Test [17] can be described thus: A CellTox Green Cytotoxicity Assay to monitor cytotoxicity in HEK293 cells - 40 hour (AID 1224871). Note: nearly all actives have a fitted effect of over 45% in size. Note: potency is the fitted concentration of half-maximal effect. A digest of the protocol: as §1
The target in test [18] is Nuclear receptor subfamily 1 group I member 3 (Homo sapiens) (UniProt Q14994). Nature of the test: qHTS assay to identify small molecule agonists of the constitutive androstane receptor (CAR) signaling pathway (AID 1224839). Note: nearly all actives have a fitted effect of over 15% in size. A digest of the protocol: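 HepG2 cells stably co-transfected with hCAR and a CYP2B6-2.2kb luciferase reporter; compounds at 15 concentrations with 0.75 uM PK11195 present. After 24 hr at 37 C, luciferase read by ONE-Glo luminescence.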
Chain of Nuclear receptor subfamily 1 group I member 3 (Homo sapiens) (Q14994 whole entry, looked up): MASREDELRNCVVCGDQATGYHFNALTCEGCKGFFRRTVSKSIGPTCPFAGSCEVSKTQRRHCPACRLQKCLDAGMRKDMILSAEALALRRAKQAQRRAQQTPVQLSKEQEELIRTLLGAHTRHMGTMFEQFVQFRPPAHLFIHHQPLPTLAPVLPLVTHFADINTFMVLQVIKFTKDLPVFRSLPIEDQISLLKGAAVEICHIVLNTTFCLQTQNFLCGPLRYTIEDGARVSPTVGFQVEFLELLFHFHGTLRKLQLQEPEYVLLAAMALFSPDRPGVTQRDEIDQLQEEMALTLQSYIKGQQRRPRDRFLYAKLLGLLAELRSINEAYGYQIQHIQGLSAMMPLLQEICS

The target is the same in test [19]. Briefly: qHTS assay to identify small molecule antagonists of the constitutive androstane receptor (CAR) signaling pathway (AID 1224838).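 Note: HepG2 cells stably expressing hCAR with CYP2B6 luciferase reporter stimulated by CITCO; nearly all actives have a fitted effect of over 40% in size.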 The procedure, abridged: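 Read-out: ONE-Glo luciferase luminescence after 30 min at room temperature. HepG2-CYP2B6-hCAR double-stable cells, compounds in 15-point titration plus 50 nM CITCO final, 24 h at 37 C/5% CO2.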

“And” between values parts separate entries of the source, which are not always exact repeats. Identical values can stand only once. Inconclusive results are not listed. More than one record can exist for a structure, and the calls need not agree. The source made the active and inactive calls. Unless noted, calls come from the whole dose curve; as a rule, active = well fitted curve in the direction sought with a large enough effect in the repeat runs; inconclusive = weak or mixed curves; inactive = no such curve, though single readings can be large; an effect the other way counts as inactive or inconclusive.
% is set by controls: 0 for no effect and ±100 for the full control effect.

Chain of Thyrotropin receptor (Homo sapiens) (P16473 whole entry, looked up): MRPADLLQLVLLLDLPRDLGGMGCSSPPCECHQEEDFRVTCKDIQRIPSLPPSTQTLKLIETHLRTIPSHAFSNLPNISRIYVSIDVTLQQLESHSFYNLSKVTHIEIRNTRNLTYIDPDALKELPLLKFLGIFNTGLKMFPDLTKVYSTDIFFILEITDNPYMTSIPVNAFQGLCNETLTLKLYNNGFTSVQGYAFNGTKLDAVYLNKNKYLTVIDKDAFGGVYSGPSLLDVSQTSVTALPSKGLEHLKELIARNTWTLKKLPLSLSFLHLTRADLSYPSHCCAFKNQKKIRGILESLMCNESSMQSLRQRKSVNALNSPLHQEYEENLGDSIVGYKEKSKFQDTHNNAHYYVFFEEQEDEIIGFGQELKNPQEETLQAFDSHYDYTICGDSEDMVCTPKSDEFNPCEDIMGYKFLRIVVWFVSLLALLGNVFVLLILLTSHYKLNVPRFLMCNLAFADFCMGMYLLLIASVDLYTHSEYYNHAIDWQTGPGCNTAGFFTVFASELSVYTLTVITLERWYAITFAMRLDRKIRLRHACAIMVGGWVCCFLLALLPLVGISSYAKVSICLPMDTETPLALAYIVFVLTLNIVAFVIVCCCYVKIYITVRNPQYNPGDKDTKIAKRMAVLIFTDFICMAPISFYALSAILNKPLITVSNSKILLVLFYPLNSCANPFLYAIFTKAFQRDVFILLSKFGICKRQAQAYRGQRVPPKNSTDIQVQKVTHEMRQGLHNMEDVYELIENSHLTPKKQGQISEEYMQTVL

Turning to `Cc1ccc(C(C)C)cc2c(C)ccc1-2`, the Potency entry in test [1], in test [2], in [3], in test [4], in [5] and in [6] was “inactive” throughout. Besides, the Potency result in [7], in test [8], in test [9], in test [10], in test [11] and in [13] was “inactive” in each case. Also, the Potency result in test [14], in test [15], in [16] and in test [17] was “inactive” each time. In addition, in test [12] (at 42.5 µM (top of the series)), the activity change, positive = activation was -2.57% (inactive).

On to `O=C(O)CN(CCN(CC(=O)O)CC(=O)O)CC(=O)O`, for which the activation in [18] is -0.673% [at 3.27 µM] (inactive); in [6], -1.34% [at 3.27 µM] (inactive). Moreover, the viability change, negative = cytotoxic in [3] was 1.11% [at 3.27 µM] (inactive). The activity change, negative = cytotoxicity in test [7] was -5.67% [at 2.72 µM] (inactive); in test [10], -5.08% [at 5.43 µM] (inactive); in test [13] it was 3.3% [at 2.72 µM] (inactive). The Potency was 4.52 µM (active) in test [8] and 1.96 µM (active) in test [15]. The figures for the activity change, negative = cytotoxic in [14] and in test [16] were 9.19% [at 2.72 µM] (inactive) and 12.4% [at 2.72 µM] (inactive), respectively.

For `CN1CCCCC1CCN1c2ccccc2Sc2ccc(S(C)=O)cc21` (stereo unspecified), the Potency result in test [1], in [2], in [18], in [6], in [8] and in [13] was “inactive” throughout. In test [16], the Potency result was “inactive”.

Turning to `O=C1c2ccccc2C(=O)N1SC1CCCCC1`, the Potency entry in test [1], in test [18], in test [3] and in [6] was “inactive” throughout. For the same compound, the Potency in test [7] was 54.9 µM (active); in test [14], 24.5 µM (active) and 38.9 µM (active); in test [16], “inactive and 43.6 µM (active)”; in test [17] it was 12.3 µM (active) and 21.9 µM (active).

For `C=CCn1c(=O)n(CC=C)c(=O)n(CC=C)c1=O`, the Potency entry in test [1], in test [2], in test [3], in test [6], in test [7] and in test [8] was “inactive” throughout. For the same compound, the Potency entry in test [10], in test [13], in test [14], in test [15], in [16] and in [17] was “inactive” each time.

In the case of `Cc1nc2n(c(=O)c1CCN1CCC(c3noc4cc(F)ccc34)CC1)CCCC2`, the Potency result in [1], in test [3], in test [6], in [7], in test [8] and in test [10] was “inactive” in each case. Further, the Potency entry in [13], in [15], in [16] and in [17] was “inactive” in each case. Besides, the Potency in test [14] was 3.79 µM (active).

Regarding `CN(C)[C@@H](CCOc1cccc2ccccc12)c1ccccc1`, the Potency result in [2], in [18], in [4], in test [5] and in [9] was “inactive” each time. For the same compound, the Potency in test [6] is 33.5 µM (active). The activity change, positive = activation in [12] (at 42.5 µM (top of the series)) is -27.2% (inactive).

For the compound `O=C1C(c2[nH]c3ccc(S(=O)(=O)O)cc3c2O)=Nc2ccc(S(=O)(=O)O)cc21`, the Potency result in test [1], in test [2], in test [3], in [5], in test [7] and in test [9] was “inactive” each time. The Potency entry in test [10], in test [13], in [14], in [15] and in test [16] was “inactive” in each case. The activity change, positive = activation in test [12] (at 92.4 µM (top of the series)) was -7.96% (inactive).

In the case of `O=C(O)O`, the viability change, negative = cytotoxic was 1.44% [at 8.39 µM] (inactive) in test [1] and -0.122% [at 8.39 µM] (inactive) in test [3]. In test [4], the activity, negative = inhibition was 259% [at 8.39 µM] (inactive). In addition, the Potency was 0.264 µM (active) in test [5] and 4.88 µM (active) in test [8]. In addition, the activation in test [6] was 2.41% [at 8.39 µM] (inactive). Besides, the activity change, negative = cytotoxicity in test [10] was -9.67% [at 14 µM] (inactive); in [13] it was 3.08% [at 6.97 µM] (inactive). Further, the activity change, positive = activation in [12] (at 8.39 µM (top of the series)) was 5.47% (inactive). Also, the activity change, negative = cytotoxic was 0.187% [at 6.97 µM] (inactive) in test [14] and 19% [at 6.97 µM] (inactive) in test [16]. Also, in [17], the cytotoxicity increase was 4.75% [at 6.97 µM] (inactive).

`O=c1c(O)c(-c2ccc(O)cc2O)oc2cc(O)cc(O)c12`: the Potency result in [2], in [18], in [3], in [6], in test [13] and in test [14] was “inactive” in each case. Besides, the Potency result in test [15] and in [16] was “inactive” in each case.

With `COC(C)=O`, the Potency entry in test [19], in [18], in [3], in test [7], in test [8] and in test [9] was “inactive” in each case. For the same compound, the Potency result in [10], in [13], in test [14], in [15], in test [16] and in test [17] was “inactive” in each case.

Regarding `O=C(/C=C/c1ccccc1)OC/C=C/c1ccccc1`, the Potency result in [1], in test [3], in test [4], in test [5], in test [7] and in [8] was “inactive” throughout. The Potency entry in [9], in [11], in [14], in test [15], in test [16] and in test [17] was “inactive” in each case. In addition, the activity change, positive = activation in test [12] (at 92.4 µM (top of the series)) is 3.92% (inactive).

Consider `NC(=O)c1cccc([N+](=O)[O-])c1`, for which the Potency result in test [2], in test [3], in [6], in test [7], in test [8] and in [9] was “inactive” throughout. For the same compound, the Potency result in test [10], in [13], in [14], in test [15], in [16] and in [17] was “inactive” each time.
